Outcome and AC50 data for 40 compounds are collected here from PubChem BioAssay (EPA / NIEHS).

Calls of active or inactive are those of the source. The calls were made as follows: active = hit-call score of the fitted dose curve at least 0.9, where 1 is the maximum; inactive = score below 0.9.

Read-out in the assay: X-box binding protein 1 (XBP1), XBP1 (gene 7494)
Kind of assay: LTEA_HepaRG_XBP1: Life Technologies and Expression Analysis (LTEA) Assay for X-box binding protein 1 (XBP1) using HepaRG (AID 2283540). The settings on record: mRNA level, 48 h; actives raise or lower the signal. The method, then:
LTEA_HepaRG is a cell based, multiplexed-readout assay that uses HepaRG, a human liver cell line, with measurements taken at 48 hours after chemical dosing on a 96-well plate.LTEA_HepaRG_XBP1 is one of 102 assay component(s) measured in the LTEA HepaRG cell culture assay. It is a marker of Diseases associated with XBP1 including Major Affective Disorder 7 and Bipolar Disorder.Data from the assay component LTEA_HepaRG_XBP1 was analyzed into 1 endpoint. This assay endpoint, LTEA_HepaRG_XBP1, was analyzed with bidirectional fitting relative to DMSO as the negative control and baseline of activity. Using a type of inducible reporter, measures of mRNA induction for gain or loss-of-signal activity can be used to understand regulation of transcription factor activity. To generalize the intended target to other relatable targets, this assay endpoint is annotated to the dna binding intended target family, where the subfamily is basic leucine zipper.
A total of 1060 chemcials from the ToxCast library were tested in eight-point concentration-response experiments. Cell culture and cytotoxicity assays were conducted at Thermo Fisher Scientific's Custom Services facility (Madison, WI). A single lot of human HepaRG cells (Thermo Fisher Scientific, Frederick, MD) was used for the cell culture experiments. 96-well format collagen type I coated plates of human HepaRG cells were prepared using established methods. Briefly, cryopreserved HepaRG cells were thawed, plated at a density of approximately 100,000 cells/well in HepaRG Thaw, Plate, and General Purpose media (HPRG770, Thermo Fisher Scientific), and incubated for 48 hours. 0.5% DMSO was selected as vehicle control to balance the requisite need of DMSO in HepaRG cultures to maintain differentiation (for example, baseline metabolism, proportions of hepatocytes vs. cholangiocytes), while enabling further hepatic receptor pathway activation (for example, PXR and CAR) in response to chemical exposure. 48 hours after plating, the culture medium was replaced with HepaRG Serum-Free Incudtion Media. Cells were exposed to each test chemical in duplicate and maintained in CO2 incubators for another 48 hours. Chemical plates were thawed to room temperature and 200x concentrations of treatment groups were prepared. 8-point conentration-reponse curves were made with the highest exposure at 100 uM, followed by half-log dilutions, all in 0.5% DMSO. Each test plate contained variouse controls, induction positive controls (1mM phenobarbital), cytotoxicity positive controls ([…] aflatoxin B1), vehicle controls (0.5% DMSO), and total lysis controls (0.5% DMSO). Cell morphology images were taken using an Essen IncuCyte FLR automated microscope, with six 96-well plates imaged in about 24 minutes. Images were captured and exported and JPEG files. Spent culture media was transfered to black-well plates for the LDH assay, and remaining media was sorted at -80 C for later use. Cells were treated with RLT buffer and frozen until shipped for gene expression analysis. Total RNA was isolated from the cell suspension in 75 uL of Buffer RLT (Qiagen, Germantown, MD 20874) by Quintiles/Expression Analysis (Durham, NC) using a custom isolation procedure. Total RNA from each plate well was transferred to a preamplification plate. Fluidigm's 96.96 Dynamic ArrayTM (Fluidigm, Amsterdam, the Netherlands) technology was used for gene expression analyses by quantitative reverse transcription polymerase chain reaction (qRT-PCR, performed by Quintiles/Expression Analysis, Durham, NC)89. Standard TaqManTM Assays (Applied Biosystems/ThermoFisher Scientific, Foster City, CA) were used to assess the expression of 93 genes selected based on their selectivity and sensitivity to important hepatic receptors known to be modulated by environmental chemicals; importance in human hepatocyte functionality; and hepatotoxicity. […]
For `CCCCC(CC)COP(=O)(OCC(CC)CCCC)OCC(CC)CCCC` (stereo not given), the compound was called inactive.
`O=C1CCCCC1`: the compound was called inactive.
On to `CCCCOC(=O)CCCCC(=O)OCCCC`, for which the outcome was inactive.
Take `O=C(NS(=O)(=O)/C=C/c1cccs1)c1ccc(F)cc1Br`: the compound was called inactive.
Still for that read-out and setting: the same measure for `CCCCCCC(CCCCCCCCCCC(=O)OCC(COC(C)=O)OC(C)=O)OC(C)=O` (stereo not given): “inactive”; for `CCCCc1nc2cccnc2n1Cc1ccc(-c2ccccc2-c2nnn[nH]2)cc1`: “inactive”; for `CN(C)CCCN1c2ccccc2Sc2ccc(Cl)cc21`: “inactive”.
Regarding `Oc1ccccc1O`, the call was inactive.
With `O=C(O)c1[nH]n(-c2ccc(S(=O)(=O)O)cc2)c(=O)c1N=Nc1ccc(S(=O)(=O)O)cc1`, the call was inactive.
On the same count and under the same terms, the same measure for `CCCC(=O)O`: “inactive”.
For `O=C1NC(=O)C(c2ccccc2)(c2ccccc2)N1`, the compound was classed as inactive.
Regarding `CC(C)COC(=O)CCCCC(=O)OCC(C)C`, the call was inactive.
For `O=[Si]=O`, the outcome was inactive.
Consider `CC(C)c1cccc(C(C)C)c1`, for which the outcome was inactive.
On to `CCCCCCCCCCCCCCCCO`, for which the outcome was inactive.
Regarding `CC(=O)OCC(COC(C)=O)OC(C)=O`, the compound was called inactive.
On the same count and under the same terms, the same measure for `CC1(C)C(=O)NC(=O)N1CO`: “inactive”; for `NC=O`: “inactive”; for `Oc1ccc(O)cc1`: “inactive”.
Consider `CCc1cc(C2=C(C(=O)O)N(c3ccccc3C(F)(F)F)S(=O)(=O)c3ccccc32)cc2c1OCO2`, for which the outcome was inactive.
Broadly, the AC50 is the concentration giving half of the maximal activity seen. For the compound `CC1=C(C)S(=O)(=O)CCS1(=O)=O`, the AC50 was 91 µM (active).
On to `Nc1nc(=S)c2[nH]cnc2[nH]1`, for which the AC50 is 15.7 µM (active).
As to `CC(COCC(C)OC(=O)c1ccccc1)OC(=O)c1ccccc1` (stereo not given), the outcome was inactive.
Consider `Cc1c(C)c2c(c(C)c1O)CCC(C)(COc1ccc(CC3SC(=O)NC3=O)cc1)O2` (stereo not given), for which the call was inactive.
As to `O=C(O)CN(CC(=O)O)CC(=O)O`, the call was inactive.
Consider `OCC(O)CO`, for which the outcome was inactive.
For `NC(=Nc1ccccc1)Nc1ccccc1`, the call was inactive.
Take `CCCCCCCC(=O)OC`: the call was inactive.
Still for that read-out and setting: in the case of `O=C1OC(c2ccc(O)cc2)(c2ccc(O)cc2)c2ccccc21` it was “inactive”.
As to `COc1ccc(C(=O)Nc2nc3ccccc3c(NCc3ccccc3)c2C#N)cc1`, the half-maximal activity concentration (AC50) is 13.2 µM (active).
As for `CCCCCCCCCCCCCCOS(=O)(=O)O`, the result was inactive.
Same read-out and setting: in the case of `O=C1O[C@H]([C@H](O)CO)C(O)=C1O` it was “inactive”; in that of `CC(=O)OC1CC(C)OC(C)O1` (stereo not given), “inactive”; in that of `Cn1cnc2c1c(=O)[nH]c(=O)n2C`, “inactive”.
With `CN(C)CCCN(C)CCCN(C)C`, the result was inactive.
On to `CCc1nc(N)nc(N)c1-c1ccc(Cl)cc1`, for which the call was inactive.
`Nc1nc(Cl)nc2c1ncn2[C@H]1C[C@H](O)[C@@H](CO)O1`: the AC50 is 1.56 µM (active).
Turning to `COc1ccc(OC(F)(F)F)cc1CN[C@H]1CCCN[C@H]1c1ccccc1`, the call was inactive.
Consider `CCCCC(CC)CO` (stereo not given), for which the compound was classed as inactive.
As for `CS(=O)(=O)c1ccc([C@@H](C[C@H]2CCC(=O)C2)C(=O)Nc2cnccn2)cc1Cl`, the AC50 was 1.33 µM (active).
